The full ranking holds about 33,000 sequences; the median of “E-score (-0.5 to 0.5)” is about -0.032, and the highest 2% start at about 0.36. The full list was thinned out, with the highest values kept by preference.
Target: T1, Sko1 (UniProt Q02100)
T1 sequence: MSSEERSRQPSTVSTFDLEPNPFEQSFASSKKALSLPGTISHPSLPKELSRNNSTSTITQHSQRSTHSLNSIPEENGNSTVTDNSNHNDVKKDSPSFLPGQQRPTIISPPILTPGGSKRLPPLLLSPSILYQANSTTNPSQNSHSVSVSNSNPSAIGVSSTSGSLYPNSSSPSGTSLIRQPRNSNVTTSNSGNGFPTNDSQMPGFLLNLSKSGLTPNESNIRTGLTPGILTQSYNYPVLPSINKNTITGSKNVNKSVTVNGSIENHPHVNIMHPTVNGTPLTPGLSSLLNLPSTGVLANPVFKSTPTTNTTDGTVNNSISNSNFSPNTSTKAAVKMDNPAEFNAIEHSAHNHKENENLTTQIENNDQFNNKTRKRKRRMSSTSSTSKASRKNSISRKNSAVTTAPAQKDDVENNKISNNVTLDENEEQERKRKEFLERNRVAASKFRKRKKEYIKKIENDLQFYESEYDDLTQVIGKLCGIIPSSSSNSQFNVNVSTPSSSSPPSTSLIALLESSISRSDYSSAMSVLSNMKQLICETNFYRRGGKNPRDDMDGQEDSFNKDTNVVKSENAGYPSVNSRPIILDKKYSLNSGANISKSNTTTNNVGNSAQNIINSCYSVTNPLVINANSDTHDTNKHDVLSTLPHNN
Assay: PBM E-score (8-mer binding enrichment) (E-score (-0.5 to 0.5)); higher = stronger / more preferred TF binding
Conditions: protein concentration: 200 nM; construct: GST-full length
Outline: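 Masliner-normalised scans of fluorescent anti-GST signal were the basis for scoring. That signal came from GST-tagged yeast transcription factors applied at about 100-200 nM to double-stranded universal all-10-mer Agilent arrays on fresh or once-stripped slides. Each ungapped eight-base word, pooled with its reverse complement, received an E-score from the Universal PBM Analysis Suite.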

Compared with CCTATAGG, CAGTAAGA is higher in “PBM E-score” value: -0.205 for the first, 0.0474 for the second.

First: ACACATAC
Second: ATGTGACC
The “PBM E-score” value of the first is higher: 0.124 for the first, -0.0234 for the second.

Compared with CGGTGACG, AGGTGACA is lower in “PBM E-score” value: 0.449 for the first, 0.118 for the second.

Going from CGGTGACC to ATGTGACA, the “PBM E-score” value rises from -0.172 to 0.169.

First: ATGTGACG
Second: AGGTGACG
The “PBM E-score” value of the first is higher: 0.44 for the first, 0.388 for the second.

Going from AGGTGACC to CGGTGACA, the “PBM E-score” value rises from -0.0978 to -0.0125.

Compared with CTCACTAA, AGGGCCAG is lower in “PBM E-score” value: 0.118 for the first, -0.407 for the second.

Going from ACCGAGGC to GGCATTGA, the “PBM E-score” value rises from -0.319 to -0.104.

Going from CCGTAATA to GCGTAAGC, the “PBM E-score” value rises from 0.288 to 0.294.

First: ACGTAAGA
Second: ACGTAAGC
The “PBM E-score” value of the first is higher: 0.476 for the first, 0.455 for the second.

Going from GCGTAATA to AAGTAAGC, the “PBM E-score” value falls from 0.421 to 0.0436.

First: CCGTAAGC
Second: GAGTAATA
The “PBM E-score” value of the first is lower: -0.0492 for the first, 0.183 for the second.

Going from CCGTAAGA to ACGTAAGT, the “PBM E-score” value rises from -0.0187 to 0.465.

Going from TCGTAAGA to AAGTAAGT, the “PBM E-score” value falls from 0.199 to 0.0641.

Compared with AGAGTTCC, CGTAGGTC is higher in “PBM E-score” value: -0.269 for the first, 0.284 for the second.

Compared with GTCTCAAA, AAGATATT is higher in “PBM E-score” value: -0.0308 for the first, 0.0367 for the second.

First: ACTCCTAC
Second: CGTTGCAC
The “PBM E-score” value of the first is lower: 0.0364 for the first, 0.11 for the second.

Compared with CTCGGCGA, CAACATTC is lower in “PBM E-score” value: -0.0899 for the first, -0.167 for the second.

Compared with AATGCCCA, ATTCTTGC is higher in “PBM E-score” value: -0.173 for the first, 0.0625 for the second.

First: GGCAGCAC
Second: CTTCTCAA
The “PBM E-score” value of the first is lower: -0.103 for the first, -0.04 for the second.

Compared with GCAACCGA, ATTGGCAA is higher in “PBM E-score” value: -0.129 for the first, 0.134 for the second.

Going from GTGTAAGA to CTGTAATA, the “PBM E-score” value rises from 0.0148 to 0.042.

First: GCGTAAGA
Second: GAGTAAGA
The “PBM E-score” value of the first is higher: 0.378 for the first, 0.0882 for the second.

Compared with GTGTAATA, CCGTAAGG is lower in “PBM E-score” value: 0.221 for the first, -0.15 for the second.

First: ATGTAATA
Second: AGGTAAGG
The “PBM E-score” value of the first is higher: 0.376 for the first, -0.0698 for the second.

Compared with ACGTAAGG, GACTTTGC is lower in “PBM E-score” value: 0.464 for the first, -0.117 for the second.

Compared with TCTCGCAA, CATGCCAG is lower in “PBM E-score” value: -0.114 for the first, -0.191 for the second.

First: CCTAGGCA
Second: AGAGCGAT
The “PBM E-score” value of the first is lower: -0.257 for the first, -0.16 for the second.

Going from CTAGCTAC to GCATGCCA, the “PBM E-score” value falls from -0.105 to -0.187.

Compared with CTGCCATA, GTCTGCCA is higher in “PBM E-score” value: -0.0751 for the first, -0.00797 for the second.

First: AACGCGTA
Second: CACGCGTC
The “PBM E-score” value of the first is lower: 0.287 for the first, 0.291 for the second.

First: TACGCGTA
Second: GACGCGTA
The “PBM E-score” value of the first is lower: 0.387 for the first, 0.388 for the second.

Compared with ATCGCGTA, TACGCGCA is lower in “PBM E-score” value: 0.326 for the first, 0.209 for the second.

Going from CACGCGTA to CTCGCGTA, the “PBM E-score” value falls from 0.311 to 0.212.

First: GTCGCGTA
Second: CCCTGGCA
The “PBM E-score” value of the first is higher: 0.363 for the first, -0.34 for the second.

Going from GGCTGGCA to AGAACGGG, the “PBM E-score” value rises from -0.303 to -0.124.

Compared with AGTGCGTG, CCTGCGTC is lower in “PBM E-score” value: 0.152 for the first, 0.122 for the second.

Compared with CGTGCGTC, CGTGCGCA is lower in “PBM E-score” value: 0.388 for the first, 0.205 for the second.

First: CGTGCGAC
Second: CGTGCGTA
The “PBM E-score” value of the first is lower: 0.0911 for the first, 0.382 for the second.

Going from GGTGCGTA to AGTGCGTC, the “PBM E-score” value falls from 0.299 to 0.225.

Compared with AGTGCGTA, CTAGACTA is lower in “PBM E-score” value: 0.376 for the first, -0.139 for the second.

Compared with CATTGGTC, CTTGTGCA is higher in “PBM E-score” value: -0.282 for the first, -0.154 for the second.

First: GTAGCGGA
Second: CGCTTAAA
The “PBM E-score” value of the first is lower: -0.0973 for the first, 0.0298 for the second.

Source: the supplement of paper PMC3334620
